From PubChem BioAssay
This is a sample that favours compounds with a hit; in the whole collection about 4.2% have one here.
Sfp PPTase inh – Sfp phosphopantetheinyl transferase inhibition; Q9F4F7; Biochemical Sfp PPTase activity, qHTS; Potency, µM, without a hit: largest response in the series, negative = inhibition, hits mostly inhibitors; hit rate 3.5% among 310,000;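 further: the enzyme is Sfp with the accession as filed and its product quenches rhodamine fluorescence; potency means the concentration at half of the fitted maximal effect; 0% = enzyme reaction without inhibitor and -100% = no enzyme wells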
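After 15 min at room temperature with compound, 15 nM Sfp received 5 uM rhodamine-CoA plus 12.5 uM BHQ-2-ybbR (50 mM Hepes pH 7.6, 10 mM MgCl2). Rate came from the fluorescence difference over 30 min, ex 525/em 598 nm.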
uPA surface inh – blocks generation of uPA at the cell surface; Potency, µM (titrated, usually from 38.3 µM), for inactives: top-dose activity change, negative = inhibition, actives largely listed as inhibitors; AID 540303; hit rate 0.31% among 330,000; cell surface uPA generation assay, qHTS; active means well fitted inhibition curve with a large enough effect; inconclusive means small, poorly fitted or top-dose-only effect; inactive means no such curve, though single readings can be large or run the other way; tested in mouse RAW 264.7 cells; further: potency means the concentration at half of the fitted maximal effect; on the % scale 0 is the no-effect control and ±100 the full control effect; nearly all actives have a fitted effect of over 55% in size
ClpP mod – qHTS Assay for Activators of ClpP; purified B. subtilis ClpP, FRET peptide cleavage, 20 min; Potency, µM (series often up to 57.5 µM), for inactives: at the top dose activity change, negative = active; hit rate 1.9% among 340,000; ATP-dependent Clp protease proteolytic subunit (Bacillus subtilis (strain 168)), P80244; active means well fitted falling curve with a large enough effect; inconclusive means small, poorly fitted or top-dose-only effect; inactive means no such curve, though single readings can be large or run the other way; further: potency means the concentration at half of the fitted maximal effect; the source files actives as falling curves though it sought activators and does not explain the sign; nearly all actives have a fitted effect of over 65% in size
Target sequence (P80244 whole entry, looked up): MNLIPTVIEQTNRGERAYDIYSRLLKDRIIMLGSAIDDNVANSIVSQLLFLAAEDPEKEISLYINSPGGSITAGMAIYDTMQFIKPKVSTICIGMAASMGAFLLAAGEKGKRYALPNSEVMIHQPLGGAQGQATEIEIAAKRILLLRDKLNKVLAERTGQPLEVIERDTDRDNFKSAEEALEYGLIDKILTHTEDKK
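ClpP 10 microg/mL final, pH 8 Tris/KCl buffer with BSA, glycerol, Tween-20; compound pinned in; FRET-FV substrate; RT 20 min; Ex320/Em430; ΔFRET vs ADEP 5.8 microM, DMSO, no enzyme.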
TCR act – activates T cell receptor signaling. primary human leukocytes, anti-CD3, IL-2 HTRF, 48 h. Potency, µM (doses to about 9.22 µM), inactives show top-dose activation of IL-2 secretion, most hits filed as activators. 330,000 tested, under 10 active. AID 504894; further: % of control where 0% means no effect
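48 hr co-incubation of compounds, a-CD3 beads and primary human leukocytes; IL-2 quantified homogeneously by HTRF with anti-IL-2 K and d2 conjugates.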
Sfp PPTase conf – Sfp phosphopantetheinyl transferase inhibition, confirmation; shares compounds with Sfp PPTase inh; hit rate 79% among 380; Potency, µM (top dose mostly 114 µM), inactives show at the top dose activity change, negative = inhibition, actives largely listed as inhibitors; Sfp PPTase enzymatic assay, qHTS titration;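 further: potency means the concentration at half of the fitted maximal effect; plate controls were uninhibited Sfp reaction for no effect and no enzyme control for full effect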
Target sequence (Q9F4F7 whole entry, looked up): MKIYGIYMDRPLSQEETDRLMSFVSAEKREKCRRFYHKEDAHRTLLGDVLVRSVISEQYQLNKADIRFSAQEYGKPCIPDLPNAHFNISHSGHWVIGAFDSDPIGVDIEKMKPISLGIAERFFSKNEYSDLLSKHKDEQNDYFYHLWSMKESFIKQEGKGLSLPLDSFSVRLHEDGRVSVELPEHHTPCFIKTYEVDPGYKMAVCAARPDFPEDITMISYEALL
Sfp gel assay – Inhibits B. subtilis Sfp phosphopantetheinylation. shares compounds with Sfp PPTase inh. purified Sfp, gel-based phosphopantetheinylation read-out. Potency, µM, usual class: inhibitors. hit rate 20% among 210;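 active means potency below 100 µM; inconclusive means dose-dependent response but potency above 100 µM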;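 further: band intensities scaled against SCH202676 control wells before curve fitting; potency is an IC50 for inhibitors of Sfp transfer activity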
ClpP inh valid – inhibits B. subtilis ClpP protease, hit validation; shares compounds with ClpP mod; purified B. subtilis ClpP, FRET-FV substrate cleavage, 20 min; Potency, µM (titrated, usually from 57.5 µM), without a hit: top-dose activity change, negative = inhibition, hits mostly inhibitors; hit rate 40% among 470; AID 743245; further: potency means the concentration at half of the fitted maximal effect; on the % scale 0 is the no-effect control and ±100 the full control effect; nearly all actives have a fitted effect of over 70% in size
An asterisk follows results filed as active; i = inactive; u = inconclusive; x = not tested or not shown; [ ] = dose if it differs, or a comment. Unless noted, the call rests on the fitted dose curve; in most records, active means well fitted curve in the direction sought with a large enough effect; inconclusive means small, poorly fitted or top-dose-only effect, or another doubt; inactive means no such curve, though single readings can be large; an effect the other way counts as inactive or inconclusive.

SMILES	Sfp PPTase inh	uPA surface inh	ClpP mod	TCR act	ClpP inh valid	others
O=C1CC(c2ccccc2)Cc2nc3nc(C(F)(F)F)nn3cc21 (stereo not drawn)	-6%	-2%	79%	x	24%
N[C@@H](Cc1ccccc1)c1nnc2sc(SCc3ccccc3)nn12	45µM*	-5%	2%	x	x	Sfp PPTase conf=66µM*
O=C(CC(c1ccc(F)cc1)c1ccco1)N1CCOCC1 (stereo not drawn)	-21%	2%	-2%	-7%	x
COc1ccc(CNC(=O)CN2C(=O)CSc3ccc(S(=O)(=O)N4CCCC4)cc32)cc1	x	x	0%	x	x
COc1ccc(Br)cc1CNC(=O)c1cnc2sc(N3CCCCCC3)nn2c1=O	x	x	8.9µM*	x	0%
CCOCCOC(=O)C1=C(C)Nc2ccc(C)cc2S1	u	x	-3%	-41%	x
Cc1cccc2cc3c(nc12)SC(=NCC1CCCO1)N(Cc1ccco1)C3 (stereo not drawn)	3.5µM*	-8%	u	0%	x	Sfp PPTase conf=6.6µM*;Sfp gel assay=6.2µM*
Cc1ccc(-c2nc3cnccn3c2Nc2c(C)cccc2C)o1	0.5µM*	u	-13%	5%	x	Sfp PPTase conf=4.2µM*;Sfp gel assay=i
CC(C)(C)NC(=O)C(c1ccc(-c2ccccc2)cc1)n1c(=O)c(-c2cc3ccccc3[nH]2)nc2ccccc21 (stereo not drawn)	x	x	63%	x	20%
COc1ccc(C2c3c(-c4ccccc4)n[nH]c3C(=O)N2c2ccc(C(=O)O)cc2)c(OC)c1 (stereo not drawn)	x	x	-1%	x	x
CC(=O)Nc1ccc2nc(-c3ccccc3)cn2c1	10%	-8%	3.5µM*	7%[46.1 µM]	22µM*
CCN(CC)CCNC1=NCCn2c1cc1cc(OC)ccc12	15%	4%	u	x	x
O=C(Cc1cccs1)Nc1ccc(-c2nnc(-c3ccccc3)o2)cc1	x	3%	8.9µM*	-1%	12µM*
CC(C)Cc1nn2c(=O)cc(COC(=O)c3ccc(NC(=O)C4CCCCC4)cc3)nc2s1	x	x	-18%	x	x
Cc1cc(S(=O)(=O)N2CCN(Cc3noc(CCC(=O)N4CCCCC4)n3)CC2)ccc1F	x	x	0%	x	x
Oc1ccc(NCc2ccccc2OCc2ccccc2)cc1	25µM*	-10%	-9%	-3%[46.1 µM]	x	Sfp PPTase conf=11µM*;Sfp gel assay=u
CC(C)(C)C(=O)Nc1cccc(-c2nc3ccccc3[nH]2)c1	u	-5%	u	-6%	x
Cc1ccc(Cc2c(-c3ccc(F)cc3)nc3cc(C)ccn23)cc1	x	x	4%	x	x
O=C(CC(Nc1ccc(F)cc1)C(=O)O)c1ccccc1 (stereo not drawn)	2.2µM*	-5%	-1%	-3%	x	Sfp PPTase conf=15µM*;Sfp gel assay=i
COc1ccc(-c2ccc(-c3nnc(Cc4ccc(OC)c(OC)c4)o3)cc2)cc1	-4%	x	2µM*	5%	u
CCCC(=O)Nc1ccc2oc(-c3ccc(OC)c(Br)c3)nc2c1	10%	x	8.9µM*	-2%	24µM*
CCN(CC)C(=O)Cn1c(=O)n(-c2ccc(Cl)c(Cl)c2)c(=O)c2c(C)c(C(=O)N(CC)CC)sc21	x	x	4%	x	x
Nc1nc2nc(-c3ccc(OCc4ccccc4)cc3)cc(C(F)(F)F)n2n1	5%	2%	7.1µM*	1%	17µM*
CCN1C(=O)/C(=C\N(C)C)NC1=S	4%	0%	x	9%[46.1 µM]	x
Cc1cccnc1NC(=O)c1ccc(S(=O)(=O)N2CCCCC2)cc1	x	3%	3.5µM*	4%	0%
COc1ccc(NC(=O)C2=C(C)Nc3nc(SCc4ccc(C)cc4C)nn3C2c2cccc(OC)c2OC)cc1 (stereo not drawn)	x	x	81%	x	-19%
CCOC(=O)[C@]12CCCC=C1N(Cc1ccc(Cl)cc1Cl)C(=O)[C@H](CC(=O)N1CCSCC1)C2	x	x	1%	x	x
COc1cccc(CN(C)C(=O)c2csc3c2CCCC3)c1OC	6%	-4%	x	2%	x
COc1ccc(-c2[nH]c(-c3ccc4c(c3)OCO4)nc2-c2ccccc2)cc1	8%	-3%	2.5µM*	-6%	24µM*
